Measurements: PubChem BioAssay (EPA / NIEHS)
Records with an inconclusive call do not appear. Calls of active or inactive are those of the source. The calls were made as follows, unless noted: active = hit-call score of the fitted dose curve at least 0.9, where 1 is the maximum; inconclusive = response in the unintended direction; inactive = score below 0.9.

Legend:
[1] = molecular target: Oxysterols receptor LXR-alpha (Homo sapiens) (UniProt Q13133); experiment: ATG_LXRa_TRANS: Attagene TRANS-FACTORIAL HepG2 Assay for human Liver X Receptor alpha (LXRa) (AID 2282980); settings: HepG2 Attagene TRANS reporter, LXRa transactivation
Chain of Oxysterols receptor LXR-alpha (Homo sapiens) (Q13133 whole entry, looked up, the tested form may be a part): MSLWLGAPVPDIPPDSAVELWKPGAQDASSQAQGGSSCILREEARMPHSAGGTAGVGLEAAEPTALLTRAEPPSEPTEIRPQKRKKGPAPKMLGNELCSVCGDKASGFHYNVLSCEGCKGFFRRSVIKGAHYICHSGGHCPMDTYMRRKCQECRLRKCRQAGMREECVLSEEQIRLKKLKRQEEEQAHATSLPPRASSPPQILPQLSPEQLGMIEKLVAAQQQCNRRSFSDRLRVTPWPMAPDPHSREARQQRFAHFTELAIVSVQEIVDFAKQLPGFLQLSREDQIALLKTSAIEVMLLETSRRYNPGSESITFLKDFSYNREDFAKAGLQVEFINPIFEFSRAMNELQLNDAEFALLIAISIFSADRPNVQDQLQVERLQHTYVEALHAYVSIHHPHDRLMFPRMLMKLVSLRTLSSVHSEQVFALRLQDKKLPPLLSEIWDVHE
Procedure, shortened: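 HepG2 cells transiently transfected with GAL4-UAS reporter units for chimeric NR-Gal4 proteins, exposed to chemicals for 24 h. Reporter mRNA quantified by RT-PCR and capillary electrophoresis; gain of signal fitted relative to DMSO.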

[2] = molecular target: Hepatocyte nuclear factor 4-alpha (Homo sapiens) (UniProt P41235); experiment: ATG_HNF4a_TRANS: Attagene TRANS-FACTORIAL HepG2 Assay for human Hepatocyte Nuclear Factor 4 alpha (HNF4a) (AID 2282982); settings: HepG2 HNF4a transactivation reporter, mRNA readout
Chain of Hepatocyte nuclear factor 4-alpha (Homo sapiens) (P41235 whole entry, looked up, the tested form may be a part): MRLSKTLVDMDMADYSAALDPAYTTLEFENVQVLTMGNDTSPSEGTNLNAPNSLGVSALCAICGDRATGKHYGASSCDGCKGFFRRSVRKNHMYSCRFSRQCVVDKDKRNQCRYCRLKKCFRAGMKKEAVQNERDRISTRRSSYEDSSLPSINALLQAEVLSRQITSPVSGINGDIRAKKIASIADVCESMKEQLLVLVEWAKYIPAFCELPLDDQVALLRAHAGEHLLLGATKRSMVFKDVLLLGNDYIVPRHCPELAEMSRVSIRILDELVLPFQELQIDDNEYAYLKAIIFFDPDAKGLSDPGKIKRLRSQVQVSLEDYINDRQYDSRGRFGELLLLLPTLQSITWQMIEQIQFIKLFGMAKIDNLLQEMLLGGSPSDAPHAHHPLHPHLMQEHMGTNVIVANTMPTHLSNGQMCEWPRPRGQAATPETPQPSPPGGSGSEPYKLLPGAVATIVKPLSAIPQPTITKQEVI
Procedure, shortened: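 In this trans-factorial format, a chimeric HNF4a-GAL4 fusion drives a GAL4-UAS reporter in transfected HepG2 liver cells. After 24 h treatment, reporter mRNA induction is measured by RT-PCR with capillary electrophoresis, relative to DMSO.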

[3] = ATG_M_06_TRANS: Attagene TRANS-FACTORIAL HepG2 Assay for M06 Transcription Factor (Internal Marker) (AID 2282983); settings: HepG2 Attagene TRANS M06 internal marker reporter
Procedure, shortened: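 mRNA levels of a reporter transcript, quantified as FAM fluorescence on capillary electrophoresis, served as readout. HepG2 cells expressing exogenous GAL4-chimera reporter constructs were exposed for 24 h. Gain of signal over DMSO was evaluated.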

[4] = ATG_M_32_TRANS: Attagene TRANS-FACTORIAL HepG2 Assay for M32 Transcription Factor (Internal Marker) (AID 2282984); settings: HepG2 Attagene TRANS M32 internal marker reporter;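 also: transcript level of a background control reporter unit measured by RT-PCR and capillary electrophoresis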
Procedure, shortened: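 After 24 h dosing of transfected HepG2 cells, total RNA was reverse-transcribed, reporter sequences PCR-amplified, 6-FAM labelled by primer extension and HpaI-digested before capillary electrophoresis. Signal increase over DMSO was fitted.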

[5] = molecular target: Nuclear receptor subfamily 4 group A member 2 (Homo sapiens) (UniProt P43354); experiment: ATG_NURR1_TRANS: Attagene TRANS-FACTORIAL HepG2 Assay for human Nuclear Receptor Related Protein 1 (NURR1) (AID 2282985); settings: HepG2 Attagene TRANS reporter, mRNA readout
Chain of Nuclear receptor subfamily 4 group A member 2 (Homo sapiens) (P43354 whole entry, looked up, the tested form may be a part): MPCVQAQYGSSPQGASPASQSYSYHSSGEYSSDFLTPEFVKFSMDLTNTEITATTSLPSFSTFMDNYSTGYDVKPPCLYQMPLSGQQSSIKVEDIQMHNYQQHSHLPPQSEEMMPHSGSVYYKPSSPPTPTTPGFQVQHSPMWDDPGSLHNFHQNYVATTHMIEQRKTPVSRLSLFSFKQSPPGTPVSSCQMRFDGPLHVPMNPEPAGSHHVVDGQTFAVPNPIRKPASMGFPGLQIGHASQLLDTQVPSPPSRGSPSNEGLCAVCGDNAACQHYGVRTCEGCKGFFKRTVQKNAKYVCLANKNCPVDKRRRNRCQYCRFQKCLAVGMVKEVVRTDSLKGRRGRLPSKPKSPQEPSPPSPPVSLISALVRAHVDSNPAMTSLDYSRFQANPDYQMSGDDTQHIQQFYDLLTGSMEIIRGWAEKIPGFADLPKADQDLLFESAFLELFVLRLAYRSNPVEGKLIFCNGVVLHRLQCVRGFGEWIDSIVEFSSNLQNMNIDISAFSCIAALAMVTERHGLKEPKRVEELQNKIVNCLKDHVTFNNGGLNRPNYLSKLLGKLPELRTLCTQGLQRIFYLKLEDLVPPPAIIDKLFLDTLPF
Procedure, shortened: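 Chimeric NR-Gal4 fusion activity measured in HepG2 after 24 h treatment. Reporter transcripts detected by RT-PCR and capillary electrophoresis fluorescence; positive-direction curve fitting against DMSO.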

[6] = molecular target: Transcriptional activator Myb (Homo sapiens) (UniProt P10242); experiment: ATG_Myb_CIS: Attagene CIS-FACTORIAL HepG2 Assay for human Myeloblastosis (Myb) Proto-Oncogene Transcription Factor (AID 2282986; active = hit-call score of the fitted dose curve at least 0.9, where 1 is the maximum; inactive = score below 0.9); settings: HepG2 Attagene CIS-FACTORIAL Myb reporter transcription; actives raise or lower the signal
Chain of Transcriptional activator Myb (Homo sapiens) (P10242 whole entry, looked up): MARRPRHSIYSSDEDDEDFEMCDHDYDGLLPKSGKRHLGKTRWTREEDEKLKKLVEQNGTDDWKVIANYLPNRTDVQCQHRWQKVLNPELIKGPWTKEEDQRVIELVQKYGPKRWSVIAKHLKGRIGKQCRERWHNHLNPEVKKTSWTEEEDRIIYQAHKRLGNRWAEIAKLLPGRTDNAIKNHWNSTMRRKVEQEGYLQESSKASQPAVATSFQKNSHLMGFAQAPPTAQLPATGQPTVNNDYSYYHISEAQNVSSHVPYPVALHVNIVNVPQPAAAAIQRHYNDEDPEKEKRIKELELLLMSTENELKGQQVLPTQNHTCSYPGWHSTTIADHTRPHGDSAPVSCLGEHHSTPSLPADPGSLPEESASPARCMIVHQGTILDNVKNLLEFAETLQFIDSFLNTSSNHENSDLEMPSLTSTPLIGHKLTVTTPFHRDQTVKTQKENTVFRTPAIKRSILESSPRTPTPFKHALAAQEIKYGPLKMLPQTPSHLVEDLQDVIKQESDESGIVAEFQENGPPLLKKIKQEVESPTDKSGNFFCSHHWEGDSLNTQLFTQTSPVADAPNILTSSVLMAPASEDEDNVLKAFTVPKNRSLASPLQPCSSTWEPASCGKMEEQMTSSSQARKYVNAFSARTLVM
Procedure, shortened: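 In this HepG2 transient-transfection format, cis-regulated reporter mRNA is quantified 24 h post-dosing by RT-PCR with capillary electrophoresis, fitted bidirectionally to DMSO baseline.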

[7] = molecular target: Nuclear respiratory factor 1 (Homo sapiens) (UniProt Q16656); experiment: ATG_NRF1_CIS: Attagene CIS-FACTORIAL HepG2 Assay for human Nuclear Respiratory Factor 1 (NRF1) Orphan Gene (AID 2282987; active = hit-call score of the fitted dose curve at least 0.9, where 1 is the maximum; inactive = score below 0.9); settings: HepG2 NRF1 cis-element reporter, Attagene multiplex; actives raise or lower the signal
Chain of Nuclear respiratory factor 1 (Homo sapiens) (Q16656 whole entry, looked up): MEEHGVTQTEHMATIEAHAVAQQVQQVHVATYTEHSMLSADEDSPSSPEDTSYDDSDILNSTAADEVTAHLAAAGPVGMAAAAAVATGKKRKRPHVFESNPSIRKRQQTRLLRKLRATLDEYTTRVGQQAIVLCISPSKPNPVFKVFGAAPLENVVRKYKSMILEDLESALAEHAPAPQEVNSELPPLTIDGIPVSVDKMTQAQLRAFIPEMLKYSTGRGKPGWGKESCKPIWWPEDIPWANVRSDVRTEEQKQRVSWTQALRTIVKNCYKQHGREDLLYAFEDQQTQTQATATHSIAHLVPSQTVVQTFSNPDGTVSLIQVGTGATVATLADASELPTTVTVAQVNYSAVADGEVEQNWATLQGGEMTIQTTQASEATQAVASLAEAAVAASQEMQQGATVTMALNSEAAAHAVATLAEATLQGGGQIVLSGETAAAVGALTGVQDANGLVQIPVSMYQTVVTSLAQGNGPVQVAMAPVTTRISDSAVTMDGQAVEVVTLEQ
Procedure, shortened: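 Using DMSO as baseline, gain- or loss-of-signal was fitted for reporter mRNA levels in HepG2 cells transiently transfected with cis-regulated reporter units. Samples were taken 24 h after dosing and read by RT-PCR with capillary electrophoresis.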

[8] = molecular target: Oxysterols receptor LXR-beta (Homo sapiens) (UniProt P55055); experiment: ATG_LXRb_TRANS: Attagene TRANS-FACTORIAL HepG2 Assay for human Liver X Receptor beta (LXRb) (AID 2282981); settings: HepG2 Attagene TRANS GAL4-LXRb reporter, mRNA
Chain of Oxysterols receptor LXR-beta (Homo sapiens) (P55055 whole entry, looked up, the tested form may be a part): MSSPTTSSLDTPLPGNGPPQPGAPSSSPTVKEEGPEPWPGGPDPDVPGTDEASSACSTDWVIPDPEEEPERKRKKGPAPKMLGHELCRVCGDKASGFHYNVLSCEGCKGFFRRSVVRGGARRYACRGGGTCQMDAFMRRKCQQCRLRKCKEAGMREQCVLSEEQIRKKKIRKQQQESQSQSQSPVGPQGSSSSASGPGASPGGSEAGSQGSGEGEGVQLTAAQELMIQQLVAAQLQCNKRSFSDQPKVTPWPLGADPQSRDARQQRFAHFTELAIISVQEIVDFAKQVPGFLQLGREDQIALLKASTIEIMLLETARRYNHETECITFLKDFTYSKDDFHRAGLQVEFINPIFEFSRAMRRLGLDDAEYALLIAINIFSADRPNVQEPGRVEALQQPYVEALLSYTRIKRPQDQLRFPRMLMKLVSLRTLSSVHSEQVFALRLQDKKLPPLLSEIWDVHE
Procedure, shortened: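 Measures induction of a Gal4-driven reporter transcript in HepG2 cells expressing an exogenous LXRb-Gal4 fusion. Cells are exposed to compound for 24 h before RNA isolation and RT-PCR with capillary electrophoresis detection.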

Measured: AC50

N#Cc1nc(Cl)c(Cl)c(Cl)c1Cl
active: [2] 5.77 µM | [6] 2.71 µM | [7] 5.93 µM
inactive: [1] | [3] | [4] | [5]

CCCC1CCC(=O)O1 (stereo not given)
inactive: [1] | [3] | [5] | [6] | [7]

COc1ccc(NC(=O)CC(C)=O)cc1
inactive: [1] | [2] | [3] | [4] | [5] | [6] | [7]

CCCCOCCOCCOCCOCCO
inactive: [1] | [2] | [3] | [4] | [5] | [6] | [7]

CCCCCCOC(=O)CC
inactive: [1] | [8] | [4] | [7]

CC(=O)/C=C/C1=C(C)CCCC1(C)C
inactive: [1] | [3] | [6] | [7]

CC1CC(OC(=O)c2ccccc2O)CC(C)(C)C1 (stereo not given)
inactive: [8] | [4] | [6] | [7]
active: [1] 31.1 µM

CCCCCCCCCCCCN(CCCCCCCCCCCC)CCCCCCCCCCCC
inactive: [1] | [8] | [3] | [4] | [6] | [7]

COc1nc(C)nc(N)n1
inactive: [1] | [2] | [3] | [4] | [5] | [7]

CCCCCC(=O)OCCc1ccccc1
inactive: [1] | [3] | [6] | [7]

C[C@H]1C[C@@H]2[C@H]([C@@H](O)C[C@@]3(C)[C@H]2CC[C@]3(O)C(=O)CO)[C@@]2(C)C=CC(=O)C=C12
inactive: [1] | [8] | [3] | [6] | [7]

Nc1cc(Cl)c(O)c(Cl)c1
active: [2] 100 µM
inactive: [1] | [8] | [5] | [6] | [7]

CC(CN1c2ccccc2Sc2ccccc21)N(C)C (stereo not given)
inactive: [1] | [8] | [2] | [6] | [7]

NCCCN1CCOCC1
inactive: [8] | [3] | [5] | [6] | [7]

CC(C)(C)c1cc(CCC(=O)NN)cc(C(C)(C)C)c1O
inactive: [8] | [6] | [7]

Fc1c(F)c(F)c(Br)c(F)c1F
inactive: [8] | [3] | [7]

NNc1nc(-c2ccc(N)cc2)cs1
inactive: [8] | [2] | [3] | [4] | [6] | [7]

O=C1O[C@@H]2[C@@H](O)[C@H](O)O[C@@H]2[C@H]1O
inactive: [8] | [2] | [3] | [6] | [7]

Cc1ccc(C=O)s1
inactive: [1] | [4] | [6] | [7]

C=C(C)[C@@H]1CC[C@@H](C)C[C@@H]1O
inactive: [8] | [3] | [4] | [6] | [7]

Sc1nc(S)nc(S)n1
inactive: [8] | [2] | [3] | [4] | [5] | [6] | [7]

c1ccc(CCCc2ccccn2)cc1
inactive: [8] | [2] | [3] | [4] | [5] | [6] | [7]

OCCOc1cccc(OCCO)c1
inactive: [8] | [2] | [3] | [6] | [7]

CCCCNC(=O)NS(=O)(=O)c1ccc(N)cc1
inactive: [8] | [2] | [3] | [6] | [7]

C=C[C@@H](C)CCC=C(C)C
inactive: [8] | [3] | [4] | [5] | [6] | [7]

OC1C(O)C(O)C(O)C(O)C1O (stereo not given)
inactive: [8] | [2] | [3] | [4] | [5] | [6] | [7]

C=COCCOCCOCCOC=C
inactive: [8] | [2] | [3] | [4] | [6] | [7]

CCCOCC(C)O (stereo not given)
inactive: [8] | [2] | [3] | [7]

O=C(O)CCCCCCCC(=O)O
inactive: [8] | [2] | [3] | [4] | [6] | [7]
